In PubChem BioAssay (NCATS):
Several values for one entry are separate records, joined by “and”; a condition that tells them apart may be missing. Equal values may be shown once. Results filed as inconclusive are left out. Activity calls are given as the source filed them. Unless noted, calls follow the shape of the dose curve; as a rule, active = well fitted curve in the direction sought with a large enough effect; inconclusive = small, poorly fitted or top-dose-only effect, or another doubt; inactive = no such curve, though single readings can be large; an effect the other way counts as inactive or inconclusive.

What was measured:
[1] = Cell Viability - HUV-EC-C (AID 542);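 also: cells exposed to compound for 40 hours; % is scaled to controls: 0 for no effect and ±100 for the full control effect; nearly all actives have a fitted effect of over 35% in size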
Method in brief: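 CellTiter-Glo luminescence measured ATP loss in HUV-EC-C cells (1000/well) after 40 hr compound exposure at 37 °C, in complete culture medium. Concentration-response data were Hill-fitted to give AC50.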

[2] = Cell Viability - LYMP2-004 (AID 966);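 also: plate controls were DMSO only for no effect and tetraoctylammonium bromide control for full effect; nearly all actives have a fitted effect of over 65% in size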
Method in brief: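 AC50 values come from Hill modelling of concentration-dependent loss of intracellular ATP, measured by CellTiter-Glo luminescence. Human LYMP2-004 lymphoblastoid cells (2500/well) were exposed to compound for 24 h at 37 C.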

[3] = target: Bile acid receptor (Homo sapiens) (UniProt Q96RI1); assay: qHTS assay for small molecule antagonists of farnesoid X receptor signaling (AID 588526; calls by dose curve; also: % is scaled to controls: 0 for no effect and ±100 for the full control effect)
Method in brief: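 Antagonist mode: titrated compounds tested against chenodeoxycholic acid stimulation (normalized to 50 uM CDCA and DMSO) in GeneBLAzer HEK293T cells for 16 h. Beta-lactamase read by CCF4 fluorescence; IC50 from Hill fits.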

[4] = qHTS assay for small molecule antagonists of peroxisome proliferator-activated receptor delta signaling (AID 588535; active = well fitted inhibition curve with a large enough effect in the signal ratio, with a control signal flat, not every such curve was filed as active; the % refers to the signal ratio; also: potency is read from the fitted curve at half-maximal effect;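 as to max response: cells co-treated with a PPAR-delta agonist as stimulator during compound exposure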); conditions: HEK293T PPARd-UAS-bla, beta-lactamase FRET ratio, 18 h; 460 nm channel
Method in brief: (§1)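 Fluorescence from CCF4-loaded GeneBLAzer PPAR-delta-UAS-bla HEK293T cells (2 hrs RT loading) quantified reporter inhibition after an 18 hr, 37 C compound exposure across a titration.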

[5] = target: Peroxisome proliferator-activated receptor delta (Homo sapiens) (UniProt Q03181); assay: as above
Method in brief: as §1

[6] = target: Peroxisome proliferator-activated receptor gamma (Homo sapiens) (UniProt P37231); assay: qHTS assay for small molecule antagonists of peroxisome proliferator-activated receptor gamma signaling (AID 588537; active = well fitted inhibition curve with a large enough effect in the signal ratio, with a control signal flat, not every such curve was filed as active; the % refers to the signal ratio;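 also: reporter cells co-stimulated with 50 nM rosiglitazone agonist during compound treatment; % of control where 0% means no effect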)
Method in brief: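 Fluorescence at 460 and 530 nm (405 nm excitation) reported beta-lactamase cleavage of CCF4 after 2 h room-temperature loading. HEK293 reporter cells in 1% charcoal/dextran-treated FBS had received compound and rosiglitazone for 16 h.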

[7] = target: Voltage-gated inwardly rectifying potassium channel KCNH2 (Homo sapiens) (UniProt Q12809); assay: qHTS Assay for Small Molecule Inhibitors of the Human hERG Channel Activity (AID 588834);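 also: top concentration of the series differs between compounds; % is scaled to controls: 0 for no effect and ±100 for the full control effect; lower thallium flux fluorescence means stronger hERG block; nearly all actives have a fitted effect of over 50% in size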
Method in brief: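 Step 1: BacMam hERG transduction of U2OS, 4 hrs RT. Step 2: overnight 37 °C, plate 2000 cells/well, 4 hr. Step 3: FluxOR load, compound 10 min, stimulate, read fluorescence.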

[8] = qHTS assay for small molecule activators of the nuclear factor-kappa B (NF-kB) signaling pathway (AID 651749; active = well fitted activation curve with a large enough effect in the signal ratio; the % refers to the signal ratio; also: % of control where 0% means no effect); conditions: NF-kB-bla ME-180 cells, beta-lactamase FRET ratio, 16 h; stronger effect = higher value
Method in brief: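 In this qHTS format, compounds acting as activators increase NF-kB-driven beta-lactamase in ME-180 cells, measured as disrupted FRET after 16 hr exposure at 37C and 5% CO2.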

[9] = qHTS assay for small molecule disruptors of the mitochondrial membrane potential - 5 hr assay (AID 651755; calls by dose curve; also: % is scaled to controls: 0 for no effect and ±100 for the full control effect; nearly all actives have a fitted effect of over 40% in size)
Method in brief: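 Read-out: ratiometric Mito-MPS fluorescence, green monomer (ex 490/em 535) vs red mitochondrial aggregate (ex 540/em 590). HepG2 cells treated 5 hr at 37C before 30 min dye loading.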

[10] = qHTS assay to identify small molecules that stimulate interleukin-8 (IL-8) secretion (AID 651758; active = well fitted activation curve with a large enough effect in the signal ratio; the % refers to the signal ratio; also: 0% is about no effect)
Method in brief: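 Compounds are added to THP-1 cells (2000 per well) and left 16 hrs at 37 C. A labeled anti-IL-8 antibody pair is then added, and IL-8 secretion is measured by time-resolved FRET after 1-3 hrs at room temperature.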

[11] = Cell Viability - Renal Proximal Tubule (AID 545); conditions: renal proximal tubule cells viability, primary cells of rat origin; at 91.7 µM (top of the series);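 also: cells exposed to compound for 40 hours; 0% = DMSO only and -100% = 100 µM tamoxifen; nearly all actives have a fitted effect of over 40% in size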
Method in brief: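 Luminescent ATP signal (CellTiter-Glo) served as the viability read-out after 40 hr compound exposure of freshly isolated rat proximal tubule cells at 37 °C. Concentration-dependent ATP loss was fitted with the Hill equation to give AC50.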

[12] = Cellular Toxicity (caspase-3) SK-N-SH (AID 661);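 also: cells exposed to compound for 16 hours; 0% = DMSO basal and 100% = 10 µM staurosporine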
Method in brief: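 Caspase 3/7 activation was read by luminogenic substrate cleavage after 16 hour treatment of SK-N-SH cells. Signal was scaled between DMSO and 10 uM staurosporine, and concentration-response data were fitted with the Hill equation for AC50.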

[13] = Cell Viability - LYMP2-006 (AID 978); also: % is scaled to controls: 0 for no effect and ±100 for the full control effect; nearly all actives have a fitted effect of over 60% in size
Method in brief: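 Cells are seeded at 2500 per well and rested 5 hr at 37 C. Compounds are added across a concentration series for 24 hr at 37 C, after which ATP is quantified by luciferase luminescence.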

[14] = target: Retinoic acid receptor RXR-alpha (Homo sapiens) (UniProt P19793); assay: qHTS assay for small molecule antagonists of retinoid X receptor alpha signaling (AID 588546; active = well fitted inhibition curve with a large enough effect in the signal ratio, with a control signal flat, not every such curve was filed as active; the % refers to the signal ratio;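 also: cells stimulated with 9-cis-retinoic acid as agonist; % is scaled to controls: 0 for no effect and ±100 for the full control effect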); conditions: HEK293T RXRa-UAS-bla, beta-lactamase ratio, antagonist mode
Method in brief: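 Beta-lactamase reporter inhibition, read as CCF4 fluorescence ratio (ex 405, em 460/530 nm) after 2 h at RT. HEK293T UAS-bla cells, 2500/well, were stimulated with 9-cis-RA at 500 or 100 nM final alongside test compound for 18 h at 37 C.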

[15] = Cell Viability - LYMP2-023 (AID 975); also: nearly all actives have a fitted effect of over 55% in size; also: potency is read from the fitted curve at half-maximal effect;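 as to activity change, negative = cytotoxicity: cellular ATP measured by luciferase luminescence as viability proxy; plate controls were DMSO only for no effect and 92 µM tetraoctylammonium bromide control for full effect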
Method in brief: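 Intracellular ATP, read by CellTiter-Glo luminescence, reports viability after 24 hr compound exposure at 37 C. 2500 lymphoblastoid cells/well (LYMP2-023) seeded 5 hr beforehand; Hill fits give AC50; positive control tetraoctylammonium bromide.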

[16] = Cellular Toxicity (caspase-3) HepG2 (AID 654);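 also: cells exposed to compound for 16 hours before reading; 0% = DMSO alone and 100% = caspase signal from 100 µM tamoxifen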
Method in brief: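 Caspase 3/7 activation is measured as a luminescence increase (aminoluciferin substrate) after 16 h compound exposure of human hepatocarcinoma HepG2 cells. AC50 values are Hill fits, scaled between DMSO baseline and 100 uM tamoxifen stimulation.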

[17] = Cell Viability - LYMP2-012 (AID 982);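 also: cellular ATP by luciferase luminescence where a drop means cytotoxicity; cells exposed to compound for one day before reading; 0% = DMSO only and full loss = 92 µM tetraoctylammonium bromide; nearly all actives have a fitted effect of over 55% in size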
[18] = Cell Viability - LYMP2-003 (AID 965);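 also: cells exposed to compounds for 24 h before reading; 0% = DMSO only and full effect = 92 µM tetraoctylammonium bromide; nearly all actives have a fitted effect of over 50% in size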
Method in brief: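 Seed 2500 lymphoblastoid cells/well; incubate 5 hr, 37 C; add compounds; incubate 24 hr, 37 C; add CellTiter-Glo, 30 min RT; read luminescence. AC50 from Hill fit.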

[19] = Cell Viability - HepG2 (AID 433; calls by dose curve;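 also: potency is read from the fitted curve at half-maximal effect; cells exposed to compound for 40 hours; potency for ATP loss meaning cytotoxicity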); conditions: qHTS
Method in brief: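 Read-out is luciferase-based quantitation of cellular ATP as a measure of viable HepG2 cells after 40 h treatment at 37 °C. Signal decrease is scaled between DMSO-only and 100 uM tamoxifen controls, with AC50 fitted by the Hill equation.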

[20] = Cellular Toxicity (caspase-3) BJ (AID 658);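 also: cells exposed to compound for 16 hours; 0% = DMSO basal and 100% = 10 µM staurosporine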
Method in brief: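 qHTS, BJ fibroblasts, 1000 cells/well; 5 hr preincubation, 16 hr compound, 37 °C; Caspase-Glo 3/7 reagent, 1 hr RT; luminescence. DMSO = 0%, 10 uM staurosporine = 100%. Hill-equation AC50.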

Peroxisome proliferator-activated receptor gamma (Homo sapiens), sequence (P37231 whole entry, looked up): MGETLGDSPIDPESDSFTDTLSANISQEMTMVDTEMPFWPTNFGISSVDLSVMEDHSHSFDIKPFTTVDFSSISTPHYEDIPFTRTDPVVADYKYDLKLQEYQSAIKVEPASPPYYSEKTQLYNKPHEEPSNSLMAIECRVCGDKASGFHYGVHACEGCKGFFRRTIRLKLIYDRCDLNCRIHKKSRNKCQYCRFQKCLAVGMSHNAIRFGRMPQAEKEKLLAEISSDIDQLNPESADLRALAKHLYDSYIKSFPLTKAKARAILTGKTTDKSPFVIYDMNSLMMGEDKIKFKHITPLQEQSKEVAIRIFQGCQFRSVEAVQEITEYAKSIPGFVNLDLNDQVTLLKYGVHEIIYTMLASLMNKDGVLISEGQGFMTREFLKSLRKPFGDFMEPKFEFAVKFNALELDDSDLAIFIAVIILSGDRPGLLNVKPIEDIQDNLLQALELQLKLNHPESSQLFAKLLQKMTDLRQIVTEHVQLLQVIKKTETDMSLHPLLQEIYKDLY
Voltage-gated inwardly rectifying potassium channel KCNH2 (Homo sapiens), sequence (Q12809 whole entry, looked up): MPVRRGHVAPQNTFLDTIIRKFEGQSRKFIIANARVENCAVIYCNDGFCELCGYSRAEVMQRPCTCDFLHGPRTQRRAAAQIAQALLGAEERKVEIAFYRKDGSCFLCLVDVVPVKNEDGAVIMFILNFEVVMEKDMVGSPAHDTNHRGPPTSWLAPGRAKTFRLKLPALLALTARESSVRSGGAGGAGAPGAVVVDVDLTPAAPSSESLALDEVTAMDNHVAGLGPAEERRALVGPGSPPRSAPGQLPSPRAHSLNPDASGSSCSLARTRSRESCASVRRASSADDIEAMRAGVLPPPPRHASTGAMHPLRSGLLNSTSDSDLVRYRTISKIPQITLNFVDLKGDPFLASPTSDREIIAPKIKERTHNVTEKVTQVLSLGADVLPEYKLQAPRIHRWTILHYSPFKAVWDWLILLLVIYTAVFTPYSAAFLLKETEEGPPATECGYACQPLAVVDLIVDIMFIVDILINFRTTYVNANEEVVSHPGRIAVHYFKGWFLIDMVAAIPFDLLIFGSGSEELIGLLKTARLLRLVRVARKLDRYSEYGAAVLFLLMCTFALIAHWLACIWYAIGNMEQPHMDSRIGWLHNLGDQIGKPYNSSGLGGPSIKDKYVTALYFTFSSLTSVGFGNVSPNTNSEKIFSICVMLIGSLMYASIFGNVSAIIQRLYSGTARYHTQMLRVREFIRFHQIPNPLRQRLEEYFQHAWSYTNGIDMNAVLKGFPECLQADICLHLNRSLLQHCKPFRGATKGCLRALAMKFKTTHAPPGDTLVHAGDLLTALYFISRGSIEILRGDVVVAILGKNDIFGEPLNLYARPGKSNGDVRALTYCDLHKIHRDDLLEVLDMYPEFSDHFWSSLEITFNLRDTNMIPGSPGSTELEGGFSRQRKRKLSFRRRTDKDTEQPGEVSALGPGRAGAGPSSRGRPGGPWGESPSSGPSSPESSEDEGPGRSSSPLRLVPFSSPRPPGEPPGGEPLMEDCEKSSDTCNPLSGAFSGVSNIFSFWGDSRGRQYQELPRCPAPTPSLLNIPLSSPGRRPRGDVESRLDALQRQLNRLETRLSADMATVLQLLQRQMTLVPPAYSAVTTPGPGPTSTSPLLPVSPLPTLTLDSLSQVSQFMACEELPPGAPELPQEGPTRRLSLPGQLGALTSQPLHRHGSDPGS
Retinoic acid receptor RXR-alpha (Homo sapiens), sequence (P19793 whole entry, looked up): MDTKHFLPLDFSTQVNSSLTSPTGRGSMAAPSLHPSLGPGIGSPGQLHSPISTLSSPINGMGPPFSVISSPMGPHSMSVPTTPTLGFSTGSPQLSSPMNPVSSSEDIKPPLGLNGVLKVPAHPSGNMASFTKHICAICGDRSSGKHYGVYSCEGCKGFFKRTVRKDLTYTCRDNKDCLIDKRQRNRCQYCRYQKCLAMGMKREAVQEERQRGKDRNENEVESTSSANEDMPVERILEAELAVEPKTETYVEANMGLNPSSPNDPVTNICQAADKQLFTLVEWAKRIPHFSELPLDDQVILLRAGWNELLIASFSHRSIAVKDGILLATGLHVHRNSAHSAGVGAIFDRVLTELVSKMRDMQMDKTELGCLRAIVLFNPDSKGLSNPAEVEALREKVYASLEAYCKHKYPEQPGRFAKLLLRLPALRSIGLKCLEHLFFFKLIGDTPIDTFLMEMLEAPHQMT
Bile acid receptor (Homo sapiens), sequence (Q96RI1 whole entry, looked up): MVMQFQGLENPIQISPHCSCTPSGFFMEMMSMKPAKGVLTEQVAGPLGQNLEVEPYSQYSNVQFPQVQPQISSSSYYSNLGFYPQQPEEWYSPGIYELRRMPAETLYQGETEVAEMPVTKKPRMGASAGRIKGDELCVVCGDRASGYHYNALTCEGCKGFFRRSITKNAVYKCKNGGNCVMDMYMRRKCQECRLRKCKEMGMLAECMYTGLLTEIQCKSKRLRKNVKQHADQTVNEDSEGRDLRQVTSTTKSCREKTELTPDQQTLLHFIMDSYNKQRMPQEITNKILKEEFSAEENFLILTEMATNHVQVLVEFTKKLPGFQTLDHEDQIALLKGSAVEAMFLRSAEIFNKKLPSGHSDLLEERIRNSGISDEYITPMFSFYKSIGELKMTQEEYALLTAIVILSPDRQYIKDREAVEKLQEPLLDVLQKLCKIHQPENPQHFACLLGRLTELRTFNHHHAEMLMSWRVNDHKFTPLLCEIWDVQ
Peroxisome proliferator-activated receptor delta (Homo sapiens), sequence (Q03181 whole entry, looked up): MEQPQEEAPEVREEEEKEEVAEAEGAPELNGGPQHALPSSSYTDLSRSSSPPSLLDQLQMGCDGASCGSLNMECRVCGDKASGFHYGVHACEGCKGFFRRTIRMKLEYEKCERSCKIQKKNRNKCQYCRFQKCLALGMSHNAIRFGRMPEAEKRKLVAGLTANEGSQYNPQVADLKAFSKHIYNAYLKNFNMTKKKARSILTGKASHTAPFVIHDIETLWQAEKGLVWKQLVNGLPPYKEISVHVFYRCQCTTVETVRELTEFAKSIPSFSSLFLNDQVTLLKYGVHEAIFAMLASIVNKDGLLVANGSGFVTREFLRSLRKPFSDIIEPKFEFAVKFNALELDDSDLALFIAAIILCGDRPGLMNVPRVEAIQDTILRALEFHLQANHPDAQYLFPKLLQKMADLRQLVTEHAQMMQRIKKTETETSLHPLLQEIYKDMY

CCO
-20.9%: max response [4]
inactive: outcome [1] | Potency [2] | outcome [3] | Potency [5] | outcome [6] | Potency [7] | activation [8] -0.227% | Potency [9] | Potency [10]

O=NO
3.13% and -3.55%: max response [4]
inactive: activity change, negative = cytotoxicity [11] -3.27% and -5.21% | outcome [12] | Potency [13] | Potency [5] | outcome [6] | max response [14] 16.8% and -9.55% | Potency [7] | activation [8] -0.475% and 1.4% | Potency [9] | Potency [10]

C=CC(=O)OCCOCCOCCOCCOC(=O)C=C
active: activity change, negative = cytotoxicity [11] -95.5% and -108% | Potency [15] 25.1 µM and 31.6 µM | Potency [5] 28.2 µM
-103%: max response [4]

COC(=O)c1ccc(C)cc1
inactive: activity change, negative = cytotoxicity [11] -5.83% | outcome [16] | outcome [3] | Potency [5] | Potency [7] | Potency [9]
-3.36% and -19.7%: max response [4]

CCC(C)c1ccccc1O (centres undefined)
-8.1% and -17.6%: max response [4]
inactive: activity change, negative = cytotoxicity [11] 2.94% and 2.27% | Potency [15] | Potency [13] | Potency [17] | Potency [5] | outcome [6] | max response [14] 0.496% and -0.838% and 1.78% | Potency [7] | activation [8] 0.327% and -0.174% and -0.563%

O=C(O)c1ccc(O)cc1O
43.1%: max response [4]
inactive: outcome [1] | activity change, negative = cytotoxicity [11] -3.65% and 5.93% | Potency [18] | Potency [15] | outcome [3] | Potency [5] | outcome [6] | max response [14] 1.87% | activation [8] 0.834% and -0.343% | Potency [10]

CCCCCCCCCCCCCCC1CO1 (centres undefined)
inactive: outcome [12] | Potency [13] | Potency [17] | Potency [5] | outcome [6]
14.3%: max response [4]

COc1ccc2nc(N)sc2c1
inactive: Potency [19] > 92 µM | activity change, negative = cytotoxicity [11] -14.7% | outcome [16] | Potency [17] | max response [14] 1.97% and 2.53% | Potency [7]

Cc1ccc([N+](=O)[O-])c(C)c1
inactive: outcome [16] | outcome [20] | Potency [18] | outcome [3] | Potency [5] | outcome [6] | max response [14] -1.42% and 0.976% | Potency [9] | Potency [10]
-27.9% and -14.4%: max response [4]

c1ccccc1
inactive: activity change, negative = cytotoxicity [11] 3.93% and -11% | outcome [16] | outcome [12] | Potency [17] | outcome [3] | outcome [6] | activation [8] -0.601% [middle of 4 runs] | Potency [9] | Potency [10]
